# Assay results reported in PubChem BioAssay.
# Records with an inconclusive call do not appear. Active and inactive are the calls of the source.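 The calls were made as follows, unless noted: active = percent response above a set limit, the screen-wide mean plus 3 SD (cut at about 130% in these data); inactive = the rest.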 Peptide text beside a SMILES is read from it.
# Assays:
# [1] = rapamycin-like changes in RPL19A-GFP expression – cell-based, S. cerevisiae, multiplex flow cytometry, primary screen (AID 1862; in the data active = percent of DMSO control GFP below about 86%;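 also: lower values mimic rapamycin by blocking the RPL19A rise seen in DMSO cells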); conditions: S. cerevisiae RPL19A-GFP strain, flow cytometry fluorescence, 3 h; at 10 µM; stronger effect = lower value
# [2] = TOR pathway GLN3 branch reporter MEP2-GFP changes – S. cerevisiae, multiplex flow cytometry, primary screen (AID 1867;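 active = GFP response, as percent of the DMSO control, above the screen-wide mean plus 3 SD, about 139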;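 also: median GFP channel fluorescence of barcode-gated MEP2-GFP cells measured by flow cytometry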); conditions: S. cerevisiae MEP2-GFP strain, 3 h, at 10 µM, stronger effect = higher value, 100% means same as DMSO wells
# [3] = TOR pathway RTG branch CIT2 reporter changes – S. cerevisiae, GFP fusion, multiplex flow cytometry, primary screen (AID 1870);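 also: barcoded CIT2-GFP strain pooled with four other GFP strains with rapamycin as positive control; median GFP fluorescence per well over plate mean of DMSO wells so 100% = DMSO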; conditions: S. cerevisiae CIT2-GFP expression, 3 h, at 10 µM, stronger effect = higher value
# [4] = TOR pathway LAP4-GFP level changes – S. cerevisiae, multiplex flow cytometry, primary screen (AID 1873;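 active = GFP signal, as percent of the solvent control, above the screen mean plus 3 SD, about 149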); conditions: S. cerevisiae LAP4-GFP expression, 3 h, at 10 µM, stronger effect = higher value
# [5] = yeast AGP1-GFP level changes, GLN3 branch – cell-based, multiplex flow cytometry, S. cerevisiae, primary screen (AID 1887;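 active = GFP signal above the screen-wide mean plus 3 SD, that is over about 124.5% of the solvent control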;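 also: AGP1-GFP fusion strain of S. cerevisiae within a five-strain barcoded multiplex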); conditions: 3 h, at 10 µM, stronger effect = higher value
# [6] = reduced mouse 2C T cell binding to pMHC/ICAM-1 vesicles – MLPCN validation set, flow cytometry, LFA-1/ICAM-1 modulator project, pilot screen (AID 2523;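 active = response below a set limit, under 55% cells CD8-positive and vesicle-bound, and CD8 cells' 90th-percentile brightness under 279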;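 as to vesicle binding response: mean PE anti-B7-1 fluorescence of CD8+ cells relative to row control; 100% = QL9-loaded vesicles with DMSO vehicle in the same plate row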); conditions: 2C mouse CD8+ T cells, at 7 µM, stronger effect = lower value; double positive events: measured here: CD8+/vesicle+ event percentage
# [7] = target: Integrin beta-1 (Homo sapiens) + Integrin alpha-4 (Homo sapiens) (UniProt P13612+P05556); experiment: alpha4beta1 integrin LIBS antibody binding reduction – U937 cells, HUTS-21 mAb, flow cytometry, validation set, VLA-4 allosteric modulator project, pilot screen (AID 2674;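 active = inhibition above 50%, about 3 SD of the validation set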;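 also: antibody binding induced by the VLA-4 ligand LDV present at three times its Kd; 0% = LDV ligand with antibody and no compound and 100% = antibody without LDV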); conditions: HUTS-21 LIBS mAb binding, at 6.7 µM, stronger effect = higher value, binding induced by LDV ligand
# [8] = calorie-restriction mimetic ROS inhibitors, yeast – validation compound set, pilot screen (AID 2706;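 active = superoxide response below 65% of plate, a cut near 3 SD across the whole screen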;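 also: yeast exposed to compound for one week at 30 degrees C before staining; 100% = mean of all compound wells on the same plate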); conditions: S. cerevisiae aging, superoxide DHE fluorescence; at 10 µM; stronger effect = lower value
# [9] = target: Beta-adrenergic receptor kinase 1 (Homo sapiens) (UniProt P25098); experiment: GRK2 binders displacing RNA aptamer, biochemical, validation, human GRK2, bead flow cytometry (AID 488806;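 active = aptamer binding inhibition above 30%, about 3 SD of noise from non-fluorescent compounds; inactive = inhibition at or below 30%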); conditions: bead-bound GRK2, FAM-aptamer displacement, at 10 µM, stronger effect = higher value
# [10] = target: Beta-2 adrenergic receptor (Homo sapiens) (UniProt P07550); experiment: agonist-induced loss of surface beta2AR – cell-based, FAP fluorogen, flow cytometry, validation set, pilot screen (AID 504459;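 active = percent response above 42, roughly 3 SD of non-fluorescent test compounds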;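 also: agonist-driven loss of surface beta2AR via internalization measured by FAP dye flow cytometry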); conditions: Am2.2-beta2AR cells, at 10 µM, stronger effect = higher value
# [11] = target: AP-2 complex subunit beta (Homo sapiens) (UniProt P63010); experiment: beta-arrestin/AP2 interaction blockers – biochemical, validation set, GST-AP2 beads, flow cytometry, pilot screen (AID 504541;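 active = inhibition above 54%, about 3 SD of non-fluorescent compounds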;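 also: AP2 carries R879A mutation and is captured from E. coli lysate; bead-bound FITC arrestin peptide fluorescence measuring arrestin peptide binding to AP2; 0% = DMSO wells and 100% = excess unlabeled arrestin peptide control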); conditions: FITC arrestin peptide, at 10 µM, stronger effect = higher value, AP2 beta2 appendage fragment, R879A mutant
# [12] = cytosolic pH regulators acting via V-ATPase – S. cerevisiae, pHLuorin, HTS validation (AID 504600; in the data active = response above about 15%;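 also: plate controls were DMSO for no effect and reference compound for full effect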); conditions: V-ATPase proton transport, at 10 µM, stronger effect = higher value
# [13] = tested on: anti-desmoglein-3 scFv antibody binding to human DSG3; experiment: blockers of pathogenic pemphigus antibody–desmoglein-3 binding – biochemical, validation compound set, bead-based, flow cytometry, pilot screen (AID 588368;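 active = binding below the plate cutoff, the plate median minus 3 SD, with a reading above zero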;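 also: signal is the median channel fluorescence of bead-bound GFP antibody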); conditions: Protein G beads, DSG3-Fc, scFv-GFP binding, at 10 µM, stronger effect = lower value
# [14] = Nile Red efflux blockade in pump-expressing yeast – validation compound set, multiplex, phenotypic, pilot screen (AID 588506;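 active = efflux inhibition above 0.42, the validation set average plus 4 SD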;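 also: Nile Red retained in cells so higher fluorescence means more efflux inhibition; 0 = negative control wells and 1 = enniatin B 25 µM full block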); conditions: S. cerevisiae pump-expressing triplex, Nile Red efflux flow cytometry; at 10 µM; stronger effect = higher value; the pumps come from Candida albicans
# [15] = target: ATP-binding cassette sub-family B member 6 (Homo sapiens) (UniProt Q9NP58); experiment: blockers of ABCB6-driven porphyrin uptake – K562-ABCB6 cells, flow cytometry, validation set, pilot screen (AID 588550;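 active = inhibition above the screen-wide mean plus 3 SD, about 51%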;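 also: 0% = DMSO wells and 100% = benzethonium chloride 70 µM positive control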); conditions: K562-ABCB6 porphyrin accumulation, 1 h, at 10 µM, stronger effect = higher value
# [16] = AML differentiation inducers, ER-HoxA9 marrow cells – cell-based, GFP/MAC1 double positive, flow cytometry, validation set, primary screen (AID 588685;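 active = differentiation response of at least 50%, scaled between solvent and reference control, from cells with both markers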;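 also: compound exposure lasts four days before antibody staining and flow analysis; 0% = DMSO wells and 100% = 5 µM fulvestrant positive control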); conditions: stronger effect = higher value, normalized: vehicle 0, fulvestrant 100
# Sequence of Beta-2 adrenergic receptor (Homo sapiens) (P07550 whole entry, looked up): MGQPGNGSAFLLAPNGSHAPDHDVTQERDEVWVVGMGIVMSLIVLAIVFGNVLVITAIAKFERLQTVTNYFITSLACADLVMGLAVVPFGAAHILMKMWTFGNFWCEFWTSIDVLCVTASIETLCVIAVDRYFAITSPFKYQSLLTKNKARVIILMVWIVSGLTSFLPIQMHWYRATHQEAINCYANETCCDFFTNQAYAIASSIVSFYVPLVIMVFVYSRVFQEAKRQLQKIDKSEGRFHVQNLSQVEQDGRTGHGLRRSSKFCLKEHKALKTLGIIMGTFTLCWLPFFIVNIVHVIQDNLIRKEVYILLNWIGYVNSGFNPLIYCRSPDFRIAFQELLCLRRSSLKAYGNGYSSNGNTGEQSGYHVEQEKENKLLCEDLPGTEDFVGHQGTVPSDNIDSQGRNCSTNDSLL
# Sequence of ATP-binding cassette sub-family B member 6 (Homo sapiens) (Q9NP58 whole entry, looked up): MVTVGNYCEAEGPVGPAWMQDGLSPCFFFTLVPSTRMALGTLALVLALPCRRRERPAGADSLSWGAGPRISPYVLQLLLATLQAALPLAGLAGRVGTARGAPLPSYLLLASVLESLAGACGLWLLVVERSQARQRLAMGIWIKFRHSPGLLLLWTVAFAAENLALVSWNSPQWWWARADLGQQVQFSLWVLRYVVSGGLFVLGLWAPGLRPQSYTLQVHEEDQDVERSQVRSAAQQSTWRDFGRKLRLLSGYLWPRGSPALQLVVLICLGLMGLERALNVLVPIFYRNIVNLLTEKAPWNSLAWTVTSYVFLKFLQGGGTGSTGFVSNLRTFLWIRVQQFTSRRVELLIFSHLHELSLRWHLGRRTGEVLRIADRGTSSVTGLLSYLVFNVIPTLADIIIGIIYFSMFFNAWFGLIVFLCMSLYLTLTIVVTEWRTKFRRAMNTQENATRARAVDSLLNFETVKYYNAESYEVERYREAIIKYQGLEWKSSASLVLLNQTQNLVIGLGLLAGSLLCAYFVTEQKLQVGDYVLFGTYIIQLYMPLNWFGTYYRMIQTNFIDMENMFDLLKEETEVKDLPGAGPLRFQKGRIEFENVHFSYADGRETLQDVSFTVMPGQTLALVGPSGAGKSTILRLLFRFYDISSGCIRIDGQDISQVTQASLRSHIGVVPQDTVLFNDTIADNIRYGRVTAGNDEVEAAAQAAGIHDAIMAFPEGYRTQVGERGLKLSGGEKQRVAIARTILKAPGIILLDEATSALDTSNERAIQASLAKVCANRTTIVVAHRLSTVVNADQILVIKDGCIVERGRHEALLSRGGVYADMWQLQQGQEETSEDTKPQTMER
# Sequence of Integrin beta-1 (Homo sapiens) + Integrin alpha-4 (Homo sapiens) (P05556 whole entry, looked up): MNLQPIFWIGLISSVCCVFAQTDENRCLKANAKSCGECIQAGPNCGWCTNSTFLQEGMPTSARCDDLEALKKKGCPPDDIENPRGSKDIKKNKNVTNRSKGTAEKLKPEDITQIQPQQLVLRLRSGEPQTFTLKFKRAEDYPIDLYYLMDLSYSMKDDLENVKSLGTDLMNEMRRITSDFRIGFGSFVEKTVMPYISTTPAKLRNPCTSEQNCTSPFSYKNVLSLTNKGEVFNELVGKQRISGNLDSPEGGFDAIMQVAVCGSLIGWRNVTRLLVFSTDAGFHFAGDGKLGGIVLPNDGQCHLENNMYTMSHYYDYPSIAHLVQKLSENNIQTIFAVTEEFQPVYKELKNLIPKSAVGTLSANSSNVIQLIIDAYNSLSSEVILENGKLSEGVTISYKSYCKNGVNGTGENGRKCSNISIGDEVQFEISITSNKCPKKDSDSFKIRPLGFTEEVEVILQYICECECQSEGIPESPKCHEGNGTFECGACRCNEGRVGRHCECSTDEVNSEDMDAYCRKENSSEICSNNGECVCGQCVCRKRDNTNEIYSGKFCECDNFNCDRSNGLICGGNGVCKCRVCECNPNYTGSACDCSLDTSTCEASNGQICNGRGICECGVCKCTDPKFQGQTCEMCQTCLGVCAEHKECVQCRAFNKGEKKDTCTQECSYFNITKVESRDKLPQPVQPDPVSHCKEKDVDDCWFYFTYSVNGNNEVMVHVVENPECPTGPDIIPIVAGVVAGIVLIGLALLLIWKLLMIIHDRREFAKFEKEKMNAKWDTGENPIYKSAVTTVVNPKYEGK
# Sequence of Integrin beta-1 (Homo sapiens) + Integrin alpha-4 (Homo sapiens) (P13612 whole entry, looked up): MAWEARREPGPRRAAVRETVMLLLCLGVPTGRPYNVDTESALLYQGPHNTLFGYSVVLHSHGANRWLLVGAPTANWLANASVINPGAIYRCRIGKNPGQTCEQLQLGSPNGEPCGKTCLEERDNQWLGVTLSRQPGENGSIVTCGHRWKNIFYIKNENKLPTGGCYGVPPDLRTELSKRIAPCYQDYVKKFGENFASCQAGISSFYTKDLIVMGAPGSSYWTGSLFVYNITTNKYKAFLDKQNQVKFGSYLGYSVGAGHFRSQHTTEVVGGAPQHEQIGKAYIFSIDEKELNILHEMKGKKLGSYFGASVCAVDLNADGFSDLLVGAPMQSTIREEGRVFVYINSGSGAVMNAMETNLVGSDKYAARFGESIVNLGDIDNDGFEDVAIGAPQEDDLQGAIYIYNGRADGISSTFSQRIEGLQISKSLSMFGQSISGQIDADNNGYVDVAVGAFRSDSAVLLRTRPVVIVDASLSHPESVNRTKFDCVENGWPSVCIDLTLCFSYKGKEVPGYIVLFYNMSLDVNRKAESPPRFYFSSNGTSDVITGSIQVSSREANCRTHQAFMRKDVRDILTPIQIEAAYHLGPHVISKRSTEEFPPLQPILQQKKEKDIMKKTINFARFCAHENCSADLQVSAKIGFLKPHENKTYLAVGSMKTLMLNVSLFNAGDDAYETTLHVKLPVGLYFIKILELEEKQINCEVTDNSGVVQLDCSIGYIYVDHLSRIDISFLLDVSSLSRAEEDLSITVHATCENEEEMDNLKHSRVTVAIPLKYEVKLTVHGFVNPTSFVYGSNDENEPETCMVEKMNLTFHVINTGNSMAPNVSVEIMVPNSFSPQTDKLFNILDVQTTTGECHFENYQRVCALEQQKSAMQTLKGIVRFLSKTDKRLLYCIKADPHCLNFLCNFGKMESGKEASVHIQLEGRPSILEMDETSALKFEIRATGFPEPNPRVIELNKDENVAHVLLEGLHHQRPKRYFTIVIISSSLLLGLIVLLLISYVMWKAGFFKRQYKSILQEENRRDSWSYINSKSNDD
# Sequence of AP-2 complex subunit beta (Homo sapiens) (P63010 whole entry, looked up, the tested form may be a part, one chain of several): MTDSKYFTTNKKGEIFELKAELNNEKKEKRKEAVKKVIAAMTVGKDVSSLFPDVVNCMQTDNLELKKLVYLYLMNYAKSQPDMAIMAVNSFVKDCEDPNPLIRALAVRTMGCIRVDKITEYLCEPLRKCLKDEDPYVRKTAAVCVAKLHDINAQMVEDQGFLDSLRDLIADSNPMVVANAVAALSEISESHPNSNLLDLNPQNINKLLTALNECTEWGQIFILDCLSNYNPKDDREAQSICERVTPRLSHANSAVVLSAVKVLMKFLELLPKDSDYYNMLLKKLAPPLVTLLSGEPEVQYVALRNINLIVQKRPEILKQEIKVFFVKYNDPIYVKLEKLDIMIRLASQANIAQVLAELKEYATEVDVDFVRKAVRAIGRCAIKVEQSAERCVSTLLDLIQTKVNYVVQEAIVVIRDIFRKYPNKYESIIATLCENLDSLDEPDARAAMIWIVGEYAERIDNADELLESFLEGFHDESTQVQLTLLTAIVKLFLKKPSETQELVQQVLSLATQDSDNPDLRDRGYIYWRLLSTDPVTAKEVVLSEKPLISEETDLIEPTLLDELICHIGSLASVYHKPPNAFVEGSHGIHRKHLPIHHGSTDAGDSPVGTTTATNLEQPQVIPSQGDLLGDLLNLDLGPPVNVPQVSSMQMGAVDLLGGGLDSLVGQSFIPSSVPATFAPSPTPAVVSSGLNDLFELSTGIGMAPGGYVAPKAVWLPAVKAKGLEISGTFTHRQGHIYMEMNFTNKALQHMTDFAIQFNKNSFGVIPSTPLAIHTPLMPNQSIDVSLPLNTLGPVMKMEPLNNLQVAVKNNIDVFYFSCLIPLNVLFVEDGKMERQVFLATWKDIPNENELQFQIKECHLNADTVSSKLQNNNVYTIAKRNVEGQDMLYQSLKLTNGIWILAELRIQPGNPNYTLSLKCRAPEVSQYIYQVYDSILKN
# Sequence of Beta-adrenergic receptor kinase 1 (Homo sapiens) (P25098 whole entry, looked up): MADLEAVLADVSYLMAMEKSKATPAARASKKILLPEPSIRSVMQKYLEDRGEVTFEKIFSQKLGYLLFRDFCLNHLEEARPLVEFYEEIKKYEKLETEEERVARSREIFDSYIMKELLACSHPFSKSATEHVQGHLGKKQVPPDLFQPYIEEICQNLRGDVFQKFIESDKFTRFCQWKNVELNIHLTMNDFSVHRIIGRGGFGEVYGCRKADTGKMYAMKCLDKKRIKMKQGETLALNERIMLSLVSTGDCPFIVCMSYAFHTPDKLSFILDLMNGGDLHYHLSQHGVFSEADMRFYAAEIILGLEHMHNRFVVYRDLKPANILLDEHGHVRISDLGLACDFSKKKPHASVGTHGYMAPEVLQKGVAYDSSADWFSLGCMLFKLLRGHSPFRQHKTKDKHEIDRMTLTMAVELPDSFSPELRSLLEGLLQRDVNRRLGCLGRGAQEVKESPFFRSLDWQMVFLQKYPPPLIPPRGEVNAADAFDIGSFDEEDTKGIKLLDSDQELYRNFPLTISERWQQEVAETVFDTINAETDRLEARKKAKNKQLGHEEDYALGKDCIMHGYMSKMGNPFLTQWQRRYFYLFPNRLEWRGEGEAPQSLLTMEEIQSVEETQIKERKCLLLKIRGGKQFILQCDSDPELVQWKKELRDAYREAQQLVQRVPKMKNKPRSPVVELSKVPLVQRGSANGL
Structure (SMILES),percent of DMSO control GFP [1],GFP response vs DMSO [2],percent response of DMSO control [3],GFP response vs DMSO [4],"GFP response, % of DMSO [5]",double positive events [6],vesicle binding response [6],inhibition [7],superoxide response (% of plate) [8],aptamer binding inhibition [9],response [10],inhibition [11],response [12],binding (% of control) [13],efflux inhibition (fraction of control) [14],inhibition [15],differentiation response [16]
O=C(CS(=O)(=O)Cc1ccccc1)NCc1ccc2c(c1)OCO2,88% (inactive),123% (inactive),88.6% (inactive),81.4% (inactive),95.2% (inactive),63.3%,123% (inactive),-3.24% (inactive),92% (inactive),1% (inactive),-3.4% (inactive),-1.72% (inactive),-0.1% (inactive),104% (inactive),-0.24 (inactive),-87% (inactive),5.73% (inactive)
O=c1nc2sc3ccccc3n2c(=O)n1-c1ccc(Cl)cc1,105% (inactive),97.2% (inactive),108% (inactive),96.6% (inactive),99.7% (inactive),64.1%,232% (inactive),-12.9% (inactive),110% (inactive),-3% (inactive),-10.3% (inactive),-5.72% (inactive),1.03% (inactive),96.4% (inactive),-0.14 (inactive),11% (inactive),3.18% (inactive)
Cc1cccc(Nc2ncccc2C(=O)O)c1C,103% (inactive),103% (inactive),109% (inactive),90.1% (inactive),108% (inactive),62.7%,203% (inactive),2.66% (inactive),105% (inactive),1% (inactive),-6.59% (inactive),1.75% (inactive),-0.8% (inactive),98.4% (inactive),0.08 (inactive),6% (inactive),-9.53% (inactive)
CC(=O)NC(CC(C)C)C(=O)NC(Cc1ccccc1)C(N)=O (stereo not drawn) (Ac-Leu-Phe-NH2; configuration not given here),101% (inactive),107% (inactive),98.6% (inactive),111% (inactive),103% (inactive),60.5%,128% (inactive),20.4% (inactive),91.8% (inactive),2% (inactive),4.73% (inactive),-15.5% (inactive),-1.63% (inactive),103% (inactive),-0.13 (inactive),13% (inactive),-4.57% (inactive)
C#CCOc1ccc2c(C)cc(=O)oc2c1,105% (inactive),93% (inactive),107% (inactive),77.6% (inactive),98.9% (inactive),60.4%,603% (inactive),3.7% (inactive),98% (inactive),4% (inactive),-1.57% (inactive),-7.76% (inactive),-0.49% (inactive),99.7% (inactive),0.36 (inactive),0% (inactive),16.9% (inactive)
CC(CCc1ccccc1)NC(=O)/C=C/c1ccccc1 (stereo not drawn),92.6% (inactive),132% (inactive),107% (inactive),92.4% (inactive),81.7% (inactive),61.8%,129% (inactive),1.61% (inactive),91.7% (inactive),5% (inactive),-12.9% (inactive),-0.16% (inactive),1.44% (inactive),103% (inactive),-0.13 (inactive),12% (inactive),0% (inactive)
CC1CCN(CCOCCOc2ccccc2Br)CC1,102% (inactive),103% (inactive),93.1% (inactive),86.8% (inactive),97.2% (inactive),54.8%,167% (inactive),8.88% (inactive),95.8% (inactive),0% (inactive),-4.72% (inactive),-6.16% (inactive),-0.14% (inactive),95.6% (inactive),-0.17 (inactive),-4% (inactive),15.9% (inactive)
CC1(C)Oc2ccc(C#N)cc2[C@@H](N2CCCC2=O)[C@@H]1O,97.9% (inactive),115% (inactive),116% (inactive),78.7% (inactive),99.1% (inactive),63%,180% (inactive),2.58% (inactive),93% (inactive),-1% (inactive),-6.3% (inactive),1.01% (inactive),0.27% (inactive),100% (inactive),-0.09 (inactive),6% (inactive),0% (inactive)
CN(C)c1ccc(Nc2c3c4c(cccc4n(C)c2=O)C(=O)c2ccccc2-3)cc1,99.3% (inactive),108% (inactive),111% (inactive),126% (inactive),108% (inactive),60.5%,195% (inactive),-0.27% (inactive),71% (inactive),0% (inactive),-25.2% (inactive),16.7% (inactive),-0.9% (inactive),93.8% (inactive),-0.17 (inactive),3% (inactive),-9.91% (inactive)
CC(=O)[C@@]1(O)CC[C@H]2[C@@H]3C[C@H](C)C4=CC(=O)C=C[C@]4(C)[C@@]3(F)[C@@H](O)C[C@@]21C,102% (inactive),134% (inactive),110% (inactive),93% (inactive),95.2% (inactive),63.3%,157% (inactive),2.58% (inactive),99.4% (inactive),5% (inactive),-0.53% (inactive),32.1% (inactive),-3.11% (inactive),101% (inactive),-0.35 (inactive),9% (inactive),9.83% (inactive)
OCC1CCN(Cc2cn(Cc3ccccc3)nc2-c2cc3ccccc3o2)CC1,106% (inactive),97.2% (inactive),97.8% (inactive),79.5% (inactive),102% (inactive),60.9%,203% (inactive),18.2% (inactive),99.1% (inactive),-3% (inactive),21% (inactive),5.6% (inactive),-6.29% (inactive),98.5% (inactive),0.52 (active),20% (inactive),10% (inactive)
O=C(Nc1ccc(N2CCOCC2)cc1)c1ccc(-c2ccccc2[N+](=O)[O-])o1,102% (inactive),102% (inactive),106% (inactive),96.5% (inactive),98.8% (inactive),68.5%,132% (inactive),3.98% (inactive),99.9% (inactive),5% (inactive),8.71% (inactive),-4.06% (inactive),1.65% (inactive),97.9% (inactive),0.07 (inactive),6% (inactive),-1.88% (inactive)
NCCc1ccc(O)c(O)c1,98.2% (inactive),107% (inactive),93.1% (inactive),92% (inactive),95.6% (inactive),65.4%,831% (inactive),-10.8% (inactive),90.7% (inactive),3% (inactive),11.2% (inactive),11.9% (inactive),-0.98% (inactive),94.3% (inactive),0.08 (inactive),6% (inactive),5.13% (inactive)
CC(=O)NC1C(OCc2ccccc2)OC(COC(C)=O)C(OC(C)=O)C1OC(C)=O (stereo not drawn),104% (inactive),104% (inactive),106% (inactive),91.5% (inactive),96% (inactive),65.2%,183% (inactive),-44% (inactive),105% (inactive),2% (inactive),1.83% (inactive),-2% (inactive),-3.81% (inactive),104% (inactive),0.12 (inactive),2% (inactive),-6.03% (inactive)
CCCc1cc(=O)[nH]c(=S)[nH]1,99.1% (inactive),101% (inactive),96.5% (inactive),103% (inactive),107% (inactive),61.7%,144% (inactive),-2.43% (inactive),86.8% (inactive),0% (inactive),-3.16% (inactive),-5.08% (inactive),12.1% (inactive),101% (inactive),0.44 (active),-3% (inactive),-1.65% (inactive)
C=CCC1(Cl)C(=O)C(Cl)=C(N2CCOCC2)C1(OC)OC (stereo not drawn),101% (inactive),94.1% (inactive),108% (inactive),99.1% (inactive),95.2% (inactive),59.1%,167% (inactive),-4.52% (inactive),102% (inactive),2% (inactive),-2.88% (inactive),-0.19% (inactive),-0.35% (inactive),98.9% (inactive),-0.21 (inactive),8% (inactive),-4% (inactive)
Cn1cc(CN2CCC(C(=O)N3CCCCC3)CC2)c(-c2ccccc2F)n1,95.9% (inactive),137% (inactive),104% (inactive),85.8% (inactive),94.2% (inactive),63.2%,131% (inactive),5.49% (inactive),92.8% (inactive),4% (inactive),-5.43% (inactive),0.65% (inactive),-1.21% (inactive),104% (inactive),-0.02 (inactive),16% (inactive),0% (inactive)
O=C(/C=C/c1ccc2c(c1)OCCCO2)c1ccc2ccccc2c1O,97.3% (inactive),102% (inactive),99.6% (inactive),112% (inactive),109% (inactive),59.6%,215% (inactive),-76.9% (inactive),102% (inactive),8% (inactive),-12.2% (inactive),-2.45% (inactive),2.01% (inactive),98.5% (inactive),0.04 (inactive),6% (inactive),-7.94% (inactive)
COc1cc(OC)cc(C(C)=O)c1,96% (inactive),91.8% (inactive),95.1% (inactive),99.5% (inactive),104% (inactive),68.7%,149% (inactive),14.2% (inactive),94.5% (inactive),9% (inactive),-14.6% (inactive),-2.85% (inactive),-2.23% (inactive),81.3% (inactive),0 (inactive),5% (inactive),-6.96% (inactive)
